Test [1] can be described thus: Viability qHTS for spleen associated tyrosine kinase inhibitor (SYKi) naive MV4-11 cells (AID 1963823). Note: nearly all actives have a fitted effect of over 40% in size. Put shortly:
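qHTS, SYK inhibitor-naive MV4-11; 500 cells/well; 72 hr compound exposure, 37 C; CellTiter-Glo added, 10 min RT; luminescence read.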
On the technique in general: qHTS replaces the single test concentration by a dilution series.

A short description of test [2]: Viability qHTS for spleen associated tyrosine kinase inhibitor (SYKi) drug resistant MV4-11 cells (AID 1963824). Note: nearly all actives have a fitted effect of over 35% in size. Put shortly: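 SYK-inhibitor-resistant MV4-11 AML cells were seeded at 500 per well onto compound and cultured 72 hours (37 °C, 5% CO2). CellTiter-Glo was then added, and after 10 min at room temperature, luminescence gave viability.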
Test [3] in a line: Cellular viability qHTS for adrenocortical cancer (ACC) cell line NCI-H295R (AID 1963990). Note: nearly all actives have a fitted effect of over 60% in size. Put shortly:
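Adrenocortical carcinoma cells, suspended at 300 000 cells/mL in serum-free DMEM plus ITS, rested overnight before pin transfer of compound. After two days' incubation, ATP-dependent luminescence was recorded and curve-fitted.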

Molecules are shown by their SMILES. Several values for one entry are separate records, joined by “and”; a condition that tells them apart may be missing. Equal values may be shown once. Records with an inconclusive call do not appear. Where a structure was tested more than once in an assay, its records may differ in their call. Activity calls are given as the source filed them. Calls come from the whole dose curve; as a rule, active = well fitted curve in the direction sought with a large enough effect; inconclusive = small, poorly fitted or top-dose-only effect, or another doubt; inactive = no such curve, though single readings can be large; an effect the other way counts as inactive or inconclusive.

46 compounds from PubChem BioAssay (NCATS) can be followed below.
Potency is the fitted concentration of half-maximal effect.

On to `N#Cc1ccc(-c2c(-c3ncn[nH]3)sc(N3CCOCC3)c2C#N)c(F)c1`, for which the Potency is 3.26 µM (active) and 3.32 µM (active) in test [1]; 2.06 µM (active) and 5.9 µM (active) in test [2]; 4.47 µM (active) in test [3].
Take `Cc1ccc(Nc2nnc(Cc3ccncc3)c3ccccc23)cc1Br`: the Potency is 14.8 µM (active) in test [1] and 10.5 µM (active) in test [2]. Also, in test [3], the Potency result is “inactive”.
`Nc1nccn2c(C3CCC(C(=O)O)CC3)nc(-c3cc4cccc(Cl)c4[nH]3)c12` (stereo not drawn): the Potency was 0.934 µM (active) in test [1]; 580 nM (active) and 1.48 µM (active) in test [2]; 12.6 µM (active) in test [3].
For the compound `Cn1nccc1Nc1nccc(-c2cc3c(s2)C(C)(C)N(CCN2CCOCC2)C3=O)n1`, the Potency in test [1] and in test [2] was 3.72 µM (active) throughout. For the same compound, the Potency entry in test [3] was “inactive”.
Consider `COc1ccc(NS(=O)(=O)c2ccc(N)cc2)nn1`, for which the Potency entry in test [1], in test [2] and in test [3] was “inactive” throughout.
Regarding `CCOC(=O)N1CCN(/[N+]([O-])=N/Oc2ccc([N+](=O)[O-])cc2[N+](=O)[O-])CC1`, the Potency in test [1] is 2.95 µM (active); in test [2], 2.63 µM (active); in test [3], 22.4 µM (active).
On to `Cc1nc(-c2cccnc2)sc1C(=O)Nc1ccccc1-c1cn2c(CN3CCOCC3)csc2n1`, for which the Potency entry in test [1], in test [2] and in test [3] was “inactive” in each case.
For `CCN(CC)CCNC(=O)c1c(C)[nH]c(/C=C2/C(=O)Nc3ccc(-c4csc(-c5ccccc5)n4)cc32)c1C`, the Potency in test [1] is 0.468 µM (active); in test [2] it was 1.32 µM (active); in test [3] it was 3.55 µM (active).
Regarding `CCS(=O)(=O)CCn1c([N+](=O)[O-])cnc1C`, the Potency entry in test [1] and in test [2] was “inactive” in each case. The Potency in test [3] is 25.9 µM (active).
On to `CNC(=O)c1cccc(-c2ccc3c(N4CCOC[C@@H]4C)nc(N4CCOC[C@@H]4C)nc3n2)c1`, for which the Potency is 164 nM (active) and 411 nM (active) and 132 nM (active) in test [1]; 291 nM (active) and 580 nM (active) and 417 nM (active) in test [2]; 0.794 µM (active) in test [3].
Take `NS(=O)(=O)c1cc(-c2nn[nH]n2)c(NCc2cccs2)cc1Cl`: the Potency entry in test [1], in test [2] and in test [3] was “inactive” each time.
Turning to `OC(c1ccc(-c2ccc(CN3CCN(Cc4ccncc4)CC3)cc2)c(F)c1)(C(F)(F)F)C(F)(F)F`, the figures for the Potency in test [1] and in test [2] were 4.17 µM (active) and 5.9 µM (active), respectively. Besides, the Potency entry in test [3] is “inactive”.
The corresponding values for `Cn1cc[nH]c1=S` are “inactive”, “inactive” and “inactive”.
Regarding `COC(=O)C1=C(C)NC(C)=C(C(=O)O[C@@H]2CCCN(Cc3ccccc3)C2)[C@@H]1c1cccc([N+](=O)[O-])c1`, the Potency was 21.1 µM (active) and 13 µM (active) in test [1]; 15 µM (active) and 13 µM (active) in test [2]; 23.1 µM (active) in test [3].
In the case of `CC(C)(C)NC(=O)[C@@H]1CN(Cc2cccnc2)CCN1C[C@@H](O)C[C@@H](Cc1ccccc1)C(=O)N[C@H]1c2ccccc2C[C@H]1O`, the Potency result in test [1], in test [2] and in test [3] was “inactive” each time.
In the case of `COC(=O)C1=C(C)NC(C)=C(C(=O)OC)C1c1ccccc1[N+](=O)[O-]`, the Potency is 13.3 µM (active) in test [1], 11.9 µM (active) in test [2] and 9.2 µM (active) in test [3].
The corresponding values for `COC(=O)Nc1ccc(-c2nc(N3CCOCC3)c3cnn(C4CCN(C(=O)OC)CC4)c3n2)cc1` are 0.662 µM (active), 1.05 µM (active) and 2.51 µM (active).
The corresponding values for `CCc1cc2c(cc1N1CCC(N3CCOCC3)CC1)C(C)(C)c1[nH]c3cc(C#N)ccc3c1C2=O` are 0.178 µM (active), 0.632 µM (active) and “inactive”.
The corresponding values for `NS(=O)(=O)c1cc2c(cc1Cl)NC(C1CC3C=CC1C3)NS2(=O)=O` (stereo not drawn) are “inactive”, “inactive” and “inactive”.
Regarding `O=c1[nH]sc2cc(Cl)ccc12`, the Potency entry in test [1] and in test [2] was “inactive” throughout. The Potency in test [3] is 3.26 µM (active).
`CCS(=O)(=O)c1ccc(OC)c(C(=O)OC)c1`: the Potency entry in test [1], in test [2] and in test [3] was “inactive” each time.
Regarding `CC(=O)C1CCC2C3CCC4=CC(=O)CCC4(C)C3CCC12C` (stereo not drawn), the Potency in test [1] was 16.6 µM (active); in test [2], 9.34 µM (active). Also, the Potency result in test [3] is “inactive”.
The corresponding values for `COC1=C(OC)C(=O)C(C/C=C(\C)CC/C=C(\C)CC/C=C(\C)CC/C=C(/C)CC/C=C(\C)CC/C=C(\C)CC/C=C(\C)CC/C=C(\C)CC/C=C(\C)CCC=C(C)C)=C(C)C1=O` are “inactive”, “inactive” and “inactive”.
The corresponding values for `Cc1ccc(-c2ccc3c(ccc4sc5c(c43)NC[C@@H](C)NC5=O)n2)cn1` are 2.59 µM (active), 2.91 µM (active) and 28.2 µM (active).
The corresponding values for `Cc1c(F)ccc(C(=O)Nc2cc([N+](=O)[O-])ccc2N2CCN(C)CC2)c1Cl` are 1.32 µM (active), 2.91 µM (active) and “inactive”.
In the case of `O=C(O)Cn1c(C(=O)Nc2nc(-c3ccccc3Cl)cs2)cc2ccccc21`, the Potency entry in test [1], in test [2] and in test [3] was “inactive” throughout.
Take `Cc1c(F)cc(C(=O)NC2CC2)cc1-c1ccc(C(=O)NCC(C)(C)C)cn1`: the values for the Potency in test [1] and in test [2] were 0.164 µM (active) and 0.461 µM (active), respectively. Further, the Potency entry in test [3] was “inactive”.
The corresponding values for `CC(C)NCCCC1(C(N)=O)c2ccccc2-c2ccccc21` are “inactive”, “inactive” and “inactive”.
Take `NC(=O)N/N=C/c1ccc([N+](=O)[O-])o1`: the Potency is 27.3 µM (active) and inactive in test [1]; 21.7 µM (active) in test [2]; 8.91 µM (active) in test [3].
With `COc1cc(-c2cc(-c3ccc(N4CCNCC4)cc3)cnc2C)cc(OC)c1OC`, the Potency in test [1] is 7.42 µM (active); in test [2], 8.33 µM (active). Further, the Potency entry in test [3] is “inactive”.
The corresponding values for `CC[N+](CC)(CC)CCOc1ccc(/C=C/c2ccccc2)cc1` are “inactive”, “inactive” and “inactive”.
The corresponding values for `Cc1cc(OCCCc2c3n(c4c(-c5c(C)nn(C)c5C)c(Cl)ccc24)[C@H](C)CN(c2cn(C)c4ccc(C(=O)O)cc24)C3=O)cc(C)c1Cl` are 0.742 µM (active), 0.662 µM (active) and 2 µM (active).
On to `Cc1nc2ccc(-n3ncc(C(=O)c4cc5ccccc5[nH]4)c3N)cc2[nH]1`, for which the Potency is 2.59 µM (active) in test [1]; 2.59 µM (active) and 4.68 µM (active) in test [2]. The Potency result in test [3] is “inactive”.
As to `O=C(Oc1ccccc1)c1ccccc1O`, the Potency result in test [1], in test [2] and in test [3] was “inactive” in each case.
In the case of `C=CC(=O)Nc1cccc(C)c1Nc1ncc2cc(-c3c(Cl)c(OC)cc(OC)c3Cl)ccc2n1`, the Potency in test [1] was 1.03 µM (active); in test [2], 1.46 µM (active); in test [3], 3.55 µM (active).
The corresponding values for `Cc1nc(NC(=O)N2CCCC2C(N)=O)sc1-c1ccnc(C(C)(C)C(F)(F)F)c1` (stereo not drawn) are 18.6 µM (active), 9.2 µM (active) and 12.6 µM (active).
The corresponding values for `C[C@@H](OC[C@@]1(c2ccccc2)CC[C@]2(CCC(=O)N2)CN1)c1cc(C(F)(F)F)cc(C(F)(F)F)c1` are 7.42 µM (active), 7.42 µM (active) and 25.1 µM (active).
Take `CCOC(=O)[C@H](CCc1ccccc1)N[C@@H](C)C(=O)N(CC(=O)O)C1Cc2ccccc2C1`: the Potency result in test [1], in test [2] and in test [3] was “inactive” throughout.
For `CCc1cc(S(=O)(=O)O)c2cc(C(C)C)cccc1-2`, the Potency entry in test [1], in test [2] and in test [3] was “inactive” throughout.
`CN(C)[C@@H]1C(=O)C(C(=O)NCN2CCCC2)=C(O)[C@@]2(O)C(=O)C3=C(O)c4c(O)cccc4[C@@](C)(O)C3C[C@@H]12` (stereo partly drawn): the Potency result in test [1], in test [2] and in test [3] was “inactive” in each case.
Consider `Oc1ccc(/C=C/c2cc(O)cc(O)c2)cc1`, for which the Potency in test [1] is 16.6 µM (active); in test [2], 18.6 µM (active). In test [3], the Potency entry was “inactive”.
The corresponding values for `COc1ccc2cc1Oc1ccc(cc1)C[C@H]1c3c(cc4c(c3Oc3cc5c(cc3OC)CCN(C)[C@@H]5C2)OCO4)CCN1C` are 11.9 µM (active), 9.44 µM (active) and 18.4 µM (active).
Turning to `NS(=O)(=O)OC[C@@H]1C[C@@H](n2ccc3c(N[C@H]4CCc5ccccc54)ncnc32)C[C@@H]1O`, the Potency in test [1] is 103 nM (active) and 164 nM (active); in test [2] it was 73.1 nM (active) and 82 nM (active) and 74.2 nM (active); in test [3], 0.708 µM (active).
Regarding `Cc1ccccc1C(=O)Nc1ccc(C(=O)N2CCCC(N(C)C)c3ccccc32)cc1` (stereo not drawn), the Potency is 5.96 µM (active) and 2.91 µM (active) in test [1]; 4.73 µM (active) and 4.61 µM (active) in test [2]; 1.64 µM (active) in test [3].
Consider `O=C(c1ccc(Nc2nc(C3CC3)cn3c(-c4cn[nH]c4)cnc23)c(F)c1)N1CCOCC1`, for which the results for the Potency in test [1], in test [2] and in test [3] were 1.05 µM (active), 1.66 µM (active) and 7.94 µM (active), respectively.
In the case of `CNc1ncc2cc(-c3cc(NC(=O)NCCC(C)(C)C)c(F)cc3C)c(C)nc2n1`, the Potency in test [1] is 0.103 µM (active); in test [2], 0.164 µM (active); in test [3], 17.8 µM (active).
